Laboratory results from PubChem BioAssay AID1159580 (chemical genetic matrix, 2015).
Among all 5,500 compounds or so, about 2,000 (36%) were called active. Roughly 18% stayed inconclusive and do not appear here. No stated cut-off is given here; in the data, active means normalized growth mostly below about 0.91 (no sharp cut-off); inconclusive means no clear call, values can overlap the other calls; inactive means mostly above about 0.92. The list shows a part of the results.

Experiment: chemical genetic growth profiling, strain panel (AID 1159580);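 further: tested at 20 µM; growth read once vehicle control cultures reached saturation at 30 °C; 1 = growth at the plate median or of vehicle wells; lower values mean less growth of the strain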
Conditions: S. cerevisiae deletion strains, growth OD

Measured: normalized growth

NC(N)=NOCCC(N)C(=O)O (stereo not given)
inactive: locus YAL040C, strain CLN3, hits give low values 0.988 | locus YER002W, strain NOP16, hits give low values 0.98 | locus YGR078C, strain PAC10, hits give low values 0.996 | locus YGR229C, strain SMI1, hits give low values 1.01 | locus YMR263W, strain SAP30, hits give low values 0.98 | locus YNL175C, strain NOP13, hits give low values 0.984 | locus YNL197C, strain WHI3, hits give low values 0.984 | locus YNL224C, strain SQS1, hits give low values 0.999 | locus YOR083W, strain WHI5 (second series), hits give low values 0.975 | locus YPL241C, strain CIN2, hits give low values 0.996
